The list is not random: actives were taken first. Their share in the collection is about 3.8%.
VDR inh – vitamin D3 receptor (human) inhibition; P11473; 400,000 compounds, 0.93% hits; VDR-SRC2-3 peptide fluorescence polarization, 2 h; Potency, µM, inactives show max response, negative = inhibition, actives largely listed as inhibitors; further: potency means the concentration at half of the fitted maximal effect; on the % scale 0 is the no-effect control and ±100 the full control effect
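Fluorescence polarization assay of small-molecule disruption of VDR binding to coregulator peptide SRC2-3. Compounds and controls pin-transferred, then read after 2 h incubation at ambient room temperature.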
hERG WT inh – blocks the wildtype human KCNH2 potassium channel; Q12809; U2OS, BacMam KCNH2, thallium flux FluxOr; hits give low values; activity change, % at 1.84 µM; 340,000 compounds, 0.37% hits; AID 720551;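 active means maximum activity change below -70%; inconclusive means maximum activity change between -70% and -50%; inactive means maximum activity change above -50%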; further: on the % scale 0 is the no-effect control and ±100 the full control effect
Target sequence (Q12809 whole entry, looked up): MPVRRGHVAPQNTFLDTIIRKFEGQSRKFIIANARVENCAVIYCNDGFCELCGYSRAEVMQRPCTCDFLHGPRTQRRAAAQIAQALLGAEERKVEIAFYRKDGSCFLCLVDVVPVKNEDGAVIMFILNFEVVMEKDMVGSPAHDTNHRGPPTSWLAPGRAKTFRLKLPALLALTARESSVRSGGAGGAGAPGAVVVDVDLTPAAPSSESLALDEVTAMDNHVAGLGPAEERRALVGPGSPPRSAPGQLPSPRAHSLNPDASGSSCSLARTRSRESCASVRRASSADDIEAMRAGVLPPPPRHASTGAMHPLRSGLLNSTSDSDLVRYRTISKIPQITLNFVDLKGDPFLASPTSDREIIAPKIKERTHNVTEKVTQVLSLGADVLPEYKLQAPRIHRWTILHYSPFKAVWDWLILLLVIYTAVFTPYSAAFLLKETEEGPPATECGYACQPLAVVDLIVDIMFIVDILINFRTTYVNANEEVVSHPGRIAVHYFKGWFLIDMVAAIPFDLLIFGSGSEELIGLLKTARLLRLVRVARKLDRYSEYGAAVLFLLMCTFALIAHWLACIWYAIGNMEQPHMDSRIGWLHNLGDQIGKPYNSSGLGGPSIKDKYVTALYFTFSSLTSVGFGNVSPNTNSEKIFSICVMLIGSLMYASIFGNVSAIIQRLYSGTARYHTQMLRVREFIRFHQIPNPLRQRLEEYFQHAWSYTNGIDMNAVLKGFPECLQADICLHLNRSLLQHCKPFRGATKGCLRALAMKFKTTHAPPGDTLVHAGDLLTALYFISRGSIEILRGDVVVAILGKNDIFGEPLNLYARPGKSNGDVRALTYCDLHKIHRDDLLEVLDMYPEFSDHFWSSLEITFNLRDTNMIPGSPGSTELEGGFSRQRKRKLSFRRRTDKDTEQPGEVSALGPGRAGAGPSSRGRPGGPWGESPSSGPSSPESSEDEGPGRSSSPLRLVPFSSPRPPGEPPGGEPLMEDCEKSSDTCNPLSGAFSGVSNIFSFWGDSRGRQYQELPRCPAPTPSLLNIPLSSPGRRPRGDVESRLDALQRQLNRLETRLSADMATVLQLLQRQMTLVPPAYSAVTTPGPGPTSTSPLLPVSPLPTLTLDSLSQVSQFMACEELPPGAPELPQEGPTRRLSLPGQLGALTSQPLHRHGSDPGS
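U2OS cells transduced with wild-type KCNH2 virus are loaded with FluxOr dye for 45 min, and thallium flux is measured in kinetic reads before and after stimulation buffer. Rate constants are normalized to DMSO controls.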
MBNL1 CUG block – blocks human MBNL1 binding to CUG repeat RNA; 280,000 compounds, 0.036% hits; TR-FRET MBNL1-His/biotin-(CUG)12 binding, 665/545 ratio; Potency, µM (titrated, usually from 57.5 µM), for inactives: at the top dose activity change, negative = inhibition, most hits filed as inhibitors; Q9NR56; active means well fitted inhibition curve with a large enough effect in the signal ratio, with a control signal flat, not every such curve was filed as active; inconclusive means small, poorly fitted or top-dose-only effect, or effect the other way, or a change in a side signal; inactive means no such curve, though single readings can be large or run the other way; the % refers to the signal ratio; further: potency means the concentration at half of the fitted maximal effect; on the % scale 0 is the no-effect control and ±100 the full control effect
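Compound titration spanned 92 nM–58 uM against the MBNL1-His/biotin-(CUG)12 complex. After 60 min at room temperature with 5 nM streptavidin-XL665 and 0.055 ng/ul terbium anti-His, ratiometric 665/545 nm emission (Ex 340 nm) normalized to controls.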
PLK1 PBD block – inhibitors of human PLK1 polo-box domain binding; P53350; 360,000 compounds, 2.8% hits; Plk1 PBD binding of FITC phosphopeptide, fluorescence polarization; Potency, µM, for the others: max response, negative = inhibition, actives largely listed as inhibitors; further: potency means the concentration at half of the fitted maximal effect; series mostly up to about 57 µM; on the % scale 0 is the no-effect control and ±100 the full control effect; nearly all actives have a fitted effect of over 65% in size
CBFb-RUNX1 inh – blocks binding between human CBF-beta and RUNX1. AlphaScreen CBFb-His/RUNX1-biotin binding, biochemical. 230,000 tested, under 10 active. Q01196+Q13951. AID 1477. Potency, µM (highest dose often 59.8 µM), inactives show at the highest dose activity, negative = inhibition, actives largely listed as inhibitors; further: % of control where 0% means no effect
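Compounds were screened at multiple concentrations against a preformed CBF-beta(His)/RUNX1(biotin) complex (30 nM of each) for 15 min at room temperature, followed by 90 min with nickel and streptavidin beads and AlphaScreen reading.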
KCNH2 3.1 inh – blocks the human KCNH2 3.1 channel isoform; U2OS KCNH2 3.1, thallium flux FluxOr; hits give low values; activity change, % (tested at about 1.8 µM); 340,000 compounds, 0.95% hits; AID 720553;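 active means maximum activity change below -70%; inconclusive means maximum activity change from -70% to -50%; inactive means maximum activity change above -50%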;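 further: thallium influx rate constant from kinetic fluorescence after stimulation buffer; on the % scale 0 is the no-effect control and ±100 the full control effect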
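We transduce U2OS cells with the mutant 3.1 virus, culture them overnight, load FluxOr with Red40 quencher for 45 min, then add stimulation buffer and read kinetically for 2 min to derive a normalized rate constant.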
USP1-UAF1 confirm – USP1-UAF1 deubiquitinase inhibition validated; 50 compounds, 50% hits; Potency, µM (doses to about 56.8 µM), without a hit: at the highest dose activity change, negative = inhibition, usual class: inhibitors; Ub-Rhodamine cleavage, fluorescence kinetic read; shares compounds with VDR inh; AID 540327
VDR inh confirm – inhibits human vitamin D receptor, primary hit validation. shares compounds with VDR inh. VDR-coactivator inhibition assay, qHTS confirmation. Potency, µM, usual class: inhibitors. 840 compounds, 89% hits; further: potency means the concentration at half of the fitted maximal effect
VDR FP fluor – confirmation of human VDR-coactivator binding inhibitors, fluorescein label | VDR-coactivator binding, fluorescein fluorescence polarization | shares compounds with VDR inh | 840 compounds, 48% hits | Potency, µM (top dose mostly 57.1 µM), without a hit: at the top dose activity change, negative = inhibition, actives largely listed as inhibitors | AID 602200; further: potency means the concentration at half of the fitted maximal effect
VDR bla reporter – VDR (human) inhibition, cell-based beta-lactamase validation | AID 602202 | 840 compounds, 23% hits | VDR beta-lactamase reporter cells, FRET ratio; cells co-treated with VDR agonist LG190178 | shares compounds with VDR inh | Potency, µM (doses to about 46.1 µM), for the others: at the highest dose activity change, negative = inhibition, hits mostly inhibitors; further: potency means the concentration at half of the fitted maximal effect; on the % scale 0 is the no-effect control and ±100 the full control effect
VDR cytotox – cell toxicity, VDR inhibitor hit counter-screen; shares compounds with VDR inh; cytotoxicity counter-screen, cell viability, qHTS; Potency, µM (doses to about 48.3 µM), for inactives: at the highest dose activity change, negative = cytotoxicity, hits mostly cytotoxic; 840 compounds, 18% hits; AID 602204;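 further: potency means the concentration at half of the fitted maximal effect; plate controls were DMSO for no effect and high-concentration cycloheximide for full effect; nearly all actives have a fitted effect of over 75% in size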
* marks the source's active call; other numbers are inactive results; u = inconclusive; x = no result shown. Unless noted, the call rests on the fitted dose curve; in most records, active means well fitted curve in the direction sought with a large enough effect; inconclusive means small, poorly fitted or top-dose-only effect, or another doubt; inactive means no such curve, though single readings can be large; an effect the other way counts as inactive or inconclusive.

SMILES	VDR inh	hERG WT inh	MBNL1 CUG block	PLK1 PBD block	CBFb-RUNX1 inh	KCNH2 3.1 inh	VDR inh confirm	VDR FP fluor	VDR bla reporter	VDR cytotox	others
CCCNC(=O)c1nnsc1S(=O)c1ccc(Cl)cc1 (stereo unspecified)	u	-6	-8%	0.75µM*	-2%	-46	0.89*	1µM*	13µM*	21µM*
Cc1sc(NC(=O)COc2ccccc2)c(C#N)c1C	50µM*	3	5%	7.5µM*	3%	-3	24*	u	14%	0%
O=C(Nc1nc(-c2ccccn2)cs1)c1cc(Cl)ccc1[N+](=O)[O-]	79µM*	0	u	9.5µM*	x	16	24*	-20%	2%	-2%
O=C(NC1CCCCCC1)C(=S)N1CCOCC1	18µM*	-35	-6%	5.3µM*	3%	6	21*	u	-4%	22%
CC(CSc1n[nH]c(=S)s1)c1ccccc1 (stereo unspecified)	-27%	1	x	u	x	6	x	x	x	x
CCCc1c(OCCCOc2ccc(OCC(=O)O)cc2)ccc(C(C)=O)c1O	50µM*	-11	x	u	-3%	2	x	x	x	x	USP1-UAF1 confirm=u
CC(C)(C)c1nnc(NS(=O)(=O)c2ccc([N+](=O)[O-])cc2)s1	u	5	u	24µM*	x	-6	22*	25µM*	-10%	24%
COc1cc(/C=C/C(=O)c2ccc([N+](=O)[O-])o2)ccc1O	u	-12	x	-29%	x	-3	x	x	x	x
CCN1C/C(=C/c2cccc([N+](=O)[O-])c2)C(=O)/C(=C/c2cccc([N+](=O)[O-])c2)C1	10µM*	-31	25%	-22%	3%	-49	3.4*	u	2.1µM*	u
CCn1cc(Cl)c(C(=O)NNC(=O)CCn2cc([N+](=O)[O-])cn2)n1	0%	-8	11%	-1%	1%	10	x	x	x	x
O=C(/C(=C/c1ccc(Cl)cc1)c1nc2ccccc2[nH]1)c1cccs1	18µM*	-4	1%	-11%	-19%	-17	9.5*	u	6.5µM*	8.2µM*
CCc1cccc(NC(=O)Cn2c(=O)n(Cc3ccccc3)c(=O)c3c2c2cc(OC)ccc2n3C)c1	-3%	x	x	x	x	x	x	x	x	x
CC(=O)Nc1ccn(C2OC(C(COC(C)=O)NC(=O)C(C)NC(=O)OC(C)(C)C)C(OC(C)=O)C2OC(C)=O)c(=O)n1 (stereo unspecified)	-5%	x	x	x	19%	x	x	x	x	x
CCOc1ccccc1C1N=C(c2ccc(OC)cc2)CC(c2ccccc2O)N1 (stereo unspecified)	u	5	2%	-18%	-2%	-10	u	u	u	3%
COc1ccc(C(=O)/C=C2\C(=O)Nc3ccc(Br)cc32)cc1	u	-24	x	u	x	0	x	x	x	x
CCN(Cc1nc(-c2cccc(C)c2)no1)C(=O)c1ccc2c(c1)OCO2	-25%	0	-7%	-8%	x	1	x	x	x	x
O=[N+]([O-])c1ccc(Cl)c(S(=O)(=O)/N=C(/Sc2ccc(Br)cc2)c2ccccc2)c1	u	x	x	x	x	x	7.1*	5µM*	10%	8%
COc1ccccc1NS(=O)(=O)c1cc(NC(=O)Nc2ccc(Cl)cc2Cl)ccc1N1CCCCC1	-16%	0	-1%	u	7%	15	x	x	x	x
CC(C)Oc1ccc(C(=O)/C=C2/C(=O)Nc3ccccc32)cc1	28µM*	16	6%	u	x	0	15*	10µM*	-10%	u
O=C1C(Cl)=C(N2CCOCC2)C(=O)N1c1cccc(C(F)(F)F)c1	35µM*	-8	23%	u	x	23	30*	28µM*	7%	-4%
CC[C@H](C)[C@H](NC(=O)[C@H](C)NC(=O)[C@H](Cc1cnc[nH]1)NC(=O)[C@@H]1CCCN1C(=O)CNC(=O)[C@H](CC(C)C)NC(=O)[C@H](CC(C)C)NC(=O)[C@H](Cc1ccc(O)cc1)NC(=O)CNC(=O)[C@H](C)NC(=O)[C@H](CO)NC(=O)[C@H](CC(N)=O)NC(=O)[C@H](CC(C)C)NC(=O)[C@@H](NC(=O)[C@H](Cc1c[nH]c2ccccc12)NC(=O)CN)[C@@H](C)O)C(=O)N[C@@H](CC(=O)O)C(=O)N[C@@H](CC(N)=O)C(=O)N[C@@H](Cc1cnc[nH]1)C(=O)N[C@@H](CCCNC(=N)N)C(=O)N[C@@H](CO)C(=O)N[C@@H](Cc1ccccc1)C(=O)N[C@@H](CO)C(=O)N[C@@H](CC(=O)O)C(=O)N[C@@H](CCCCN)C(=O)N[C@@H](Cc1cnc[nH]1)C(=O)NCC(=O)N[C@@H](CC(C)C)C(=O)N[C@H](C(N)=O)[C@@H](C)O	4%	x	x	x	5%	x	x	x	x	x
COc1ccc(C2C(C(=O)Nc3cc(C)on3)c3ccccc3C(=O)N2C)cc1OC (stereo unspecified)	-2%	-10	-5%	-8%	7%	19	x	x	x	x
CCCCCCCCCCN1CCOCCOCCN(CCCCCCCCCC)CCOCCOCC1	4%	x	x	x	15%	x	x	x	x	x
COc1ccc(S(=O)(=O)CC(=O)c2cc3cc(Br)ccc3oc2=O)cc1	u	-4	5%	1.7µM*	x	12	10*	4µM*	-26%	28%
Cc1ccc(CN(C)C(=O)CC2C(=O)NCCN2CC2CCCCC2)cc1 (stereo unspecified)	-1%	-7	0%	-12%	16%	12	x	x	x	x
SMILES	VDR inh	hERG WT inh	MBNL1 CUG block	PLK1 PBD block	CBFb-RUNX1 inh	KCNH2 3.1 inh	VDR inh confirm	VDR FP fluor	VDR bla reporter	VDR cytotox	others
COc1ccc(S(=O)(=O)N2CCC(C(=O)N3CCCC3)CC2)cc1	12%	11	1%	-2%	0%	12	x	x	x	x
Cc1ccc(C(=O)/C=C\C(=O)c2ccc(C)cc2)cc1	79µM*	0	-7%	6.7µM*	12%	-7	30*	u	u	22%
Cc1cc(Nc2cccc(O)c2)c2cccc(Br)c2n1	1%	x	x	x	x	x	x	x	x	x
CC1C/C(=C\c2cccnc2)C(=O)/C(=C/c2cccnc2)C1 (stereo unspecified)	35µM*	-5	x	-14%	5%	0	12*	u	2.1µM*	u
O=S(=O)(/N=C(/Sc1ccccc1)c1ccccc1)c1ccccc1	79µM*	3	-1%	1.9µM*	-2%	4	8.4*	u	15%	-8%
Cn1c(-c2ccc(S(=O)(=O)N3CCCC3)cc2)csc1=Nc1ccc(Cl)c(Cl)c1	0%	x	x	x	x	x	x	x	x	x
Cc1cc2c(n1-c1ccc(C(=O)NCCc3ccc(Cl)cc3)cc1)CCC(C)C2 (stereo unspecified)	-1%	x	x	x	x	x	x	x	x	x
Cc1cccc(CSc2cn(CC(=O)N3CCCCC3)c3ccccc23)c1	-2%	x	x	x	x	x	x	x	x	x
COc1ccc(Cl)cc1NC(=O)c1c(NCc2sccc2C)sc2c1CCCC2	18µM*	x	x	x	x	x	3.5*	3.2µM*	2%	12%

Screens deposited in PubChem BioAssay by National Center for Advancing Translational Sciences (NCATS).
